Here are results for 105 compounds from PubChem BioAssay AID686979 (National Center for Advancing Translational Sciences (NCATS), 2013).

The whole screen tested about 420,000 compounds, of which about 50,000 (12%) were called active. Entries that show only a call come without a potency. Roughly 26% stayed inconclusive and do not appear here. Calls follow the shape of the dose curve; as a rule, active = well fitted inhibition curve with a large enough effect; inconclusive = small, poorly fitted or top-dose-only effect; inactive = flat fitted curve, though single readings scatter. Only a selection was taken, and actives are over-represented in it overall. Where a SMILES comes first, the peptide text is derived from it. [ ]: non-standard residue; d: D form. ξ: configuration not given here. ξM = CSCCC(N)C(=O)O
Potency is read from the fitted curve at half-maximal effect.

The nature of this assay: qHTS for Inhibitors of human tyrosyl-DNA phosphodiesterase 1 (TDP1): qHTS in cells in presence of CPT. Also: nearly all actives have a fitted effect of over 55% in size. As to conditions: chicken DT40 Tdp1-/-;hTDP1 cells + 20 nM CPT, ATP luminescence, 48 h; series mostly up to 46.2 µM. A digest of the protocol:
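Chicken DT40 Tdp1-/- cells complemented with human TDP1, 400 cells/well, exposed to compounds plus 20 nM camptothecin for at least 48 h at 37 C; viability read as ATP content by CellTiter-Glo luminescence.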
For `COc1ccc(-c2cc(C(=O)NC(Cc3c[nH]c4ccccc34)C(=O)O)c(C)o2)cc1OC` (stereo not given), the Potency was 29.1 µM (active).

As for `COc1ccc(NC(=O)NN2CCN(C)CC2)c(OC)c1`, the Potency entry is “inactive”.

With `CCOc1ccc(C(=O)NCC(=O)N2CCCCCCC2)cc1OCC`, the Potency result was “inactive”.

Turning to `Cc1cccc(N(C)C(=O)CS(=O)(=O)c2cccc3nsnc23)c1`, the Potency entry is “inactive”.

With `CC1Oc2ccccc2N(Cc2cccnc2)C1=O` (stereo not given), the Potency entry is “inactive”.

For `CO[C@H]1[C@@H](O)[C@H](N)[C@@H](O[C@H]2O[C@H]([C@H](C)N)CC[C@H]2N)[C@H](O)[C@@H]1N(C)C(=O)CN`, the Potency entry was “inactive”.

Turning to `CN=C(NC#N)NCCSCc1nc[nH]c1C`, the Potency entry was “inactive”.

As to `COc1ccc(NC(=O)N2CCCn3nc(C)cc32)cc1OC`, the Potency result is “inactive”.

Regarding `CCc1nc2ccc(C(=O)NCc3ccc(OC)cc3)cn2c1N(CC)Cc1cccc(Br)c1`, the Potency is 23.1 µM (active).

On to `CO/N=C(\C(=O)N[C@@H]1C(=O)N2C(C(=O)O)=C(COC(C)=O)CS[C@H]12)c1csc(N)n1` (stereo in doubt), for which the Potency entry was “inactive”.

With `O=C(CSc1ccc(-c2cccs2)nn1)Nc1ccccc1F`, the Potency entry is “inactive”.

Take `O=S(=O)(c1cccc2nonc12)N1CCN(c2cccc(Cl)c2)CC1`: the Potency entry was “inactive”.

On to `CC1(C(=O)NS(=O)(=O)c2cccc(OC(F)F)c2)CCN1C(=O)C1CC1` (stereo not given), for which the Potency result is “inactive”.

Turning to `O=C(CSc1nnc(N2CCOCC2)n1-c1cccc(F)c1)N1CCN(c2ccccn2)CC1`, the Potency result was “inactive”.

`O=C(Nc1cccc(S(=O)(=O)N2CCCCC2)c1)c1ccc2c(c1)OCO2`: the Potency is 25.9 µM (active).

For the compound `COc1cc(C)c(C)cc1S(=O)(=O)N1CCCc2ccccc21`, the Potency is 16.4 µM (active).

With `CCc1nn(CC(=O)N2CCN(CC)CC2)c(=O)c2cccn12`, the Potency entry is “inactive”.

For the compound `COC(=O)CNC(=O)C(CCSC)NC(C)=O` (stereo not given) (Ac-[ξM]-Gly-OMe), the Potency result is “inactive”.

Turning to `CC(C)Cc1ccc(C(C)C(=N)N)cc1` (stereo not given), the Potency was 7.31 µM (active).

With `CCC(=O)N(CCc1ccccc1)Cc1cc2cc(C)ccc2[nH]c1=O`, the Potency result is “inactive”.

Consider `COc1ccc(/C=N/NC(=O)c2ccc3c(c2)OCCO3)c(OC)c1`, for which the Potency entry was “inactive”.

For `COCCn1c(C)cc(C(=O)CSc2nnc(C3CC3)n2C2CC2)c1C`, the Potency entry was “inactive”.

Consider `COc1ccc(C2OC(=O)CC2C(=O)NC(C)C)cc1` (stereo not given), for which the Potency result was “inactive”.

As to `COc1ccccc1N1CCN(CC(=O)NCCc2ccc(S(N)(=O)=O)cc2)CC1`, the Potency entry was “inactive”.

`COc1ccccc1OCC(=O)O/N=C(\N)c1ccccn1`: the Potency entry is “inactive”.

In the case of `Cc1nn(C(C)(C)C)c(OC(=O)CC(C)C)c1S(=O)(=O)c1ccccc1`, the Potency result is “inactive”.

Regarding `COc1ccc(S(=O)(=O)N2CCN(C(=O)N(C)C)C2C)cc1` (stereo not given), the Potency entry was “inactive”.

Turning to `CC(=O)Nc1ccccc1Sc1ccc2c3c(cccc13)C(=O)N(c1ccc(C)cc1)C2=O`, the Potency was 11.6 µM (active).

In the case of `Cc1cnc(CN(C)C(=O)C2CCC(=O)N(CCc3cccc(F)c3)C2)[nH]1` (stereo not given), the Potency result is “inactive”.

With `CC(=O)c1nn(-c2cccc(C(F)(F)F)c2)c(=O)[nH]c1=O`, the Potency result was “inactive”.

Turning to `CCCCOC(=O)Cn1c(=O)n(CC(=O)OCCCC)c2cc(C)ccc21`, the Potency result was “inactive”.

Take `COc1cc(C(c2c(NC(=O)c3ccco3)sc(C)c2C)N2CCOCC2)cc(OC)c1OC` (stereo not given): the Potency is 23.1 µM (active).

As for `COc1ccc(CN2CN(C(C)C)CSC2=S)cc1`, the Potency was 2.91 µM (active).

For `O=C(COC(=O)c1cc2c(s1)CCCC2)NCc1ccccc1Cl`, the Potency entry was “inactive”.

With `COc1ccc(N2CCN(C(=O)c3ccc(N4CCCCS4(=O)=O)cc3)CC2)cc1`, the Potency result is “inactive”.

In the case of `CNC(=S)NNC(=O)c1cccn(Cc2ccccc2)c1=O`, the Potency entry is “inactive”.

Turning to `Cc1ccccc1-c1cc(C(=O)NCC2CC2)n(CC2CC(c3cccnc3)=NO2)n1` (stereo not given), the Potency entry was “inactive”.

As to `CC(=O)Nc1ccc(NC(=O)CSc2nnnn2-c2ccccc2F)cc1`, the Potency result was “inactive”.

Consider `C=CCNC(=S)N/N=C/c1ccc(C)s1`, for which the Potency was 4.61 µM (active).

For the compound `CCCC(=O)Nc1ccc(C(=O)N/N=C/c2ccc[nH]2)cc1`, the Potency entry is “inactive”.

With `CC(O)c1nc2ccccc2n1Cc1ccc([N+](=O)[O-])cc1` (stereo not given), the Potency result is “inactive”.

For the compound `CN(c1ccc(O)cc1)c1nc(-c2cccnc2)cs1`, the Potency entry was “inactive”.

For `C=C(C)C1CC=C(CO)CC1` (stereo not given), the Potency result is “inactive”.

As for `CCOC(=O)c1c(C)[nH]c(CCC(=O)NCCCN2CCN(c3cc(C)ccc3C)CC2)c1C`, the Potency was 4.61 µM (active).

As for `COc1cc2c(cc1OC)C(c1ccc(C)o1)CC(=O)N2` (stereo not given), the Potency result was “inactive”.

For the compound `O[C@H]1CN(Cc2cccs2)[C@@H](c2ccc(Cl)cc2)C[C@@H]1n1cc(C2CC2)nn1`, the Potency result was “inactive”.

For `FC(F)(F)c1cccc(Nc2ncnc3ccccc23)c1`, the Potency is 11.6 µM (active).

As for `O=C(OCCN1C(=O)c2ccccc2C1=O)[C@@H]1CC(O)CN1S(=O)(=O)c1ccccc1[N+](=O)[O-]` (stereo not given in full), the Potency entry was “inactive”.

In the case of `C/C(=N\NC(=O)CCn1nc(C)cc1C)C(C)(C)C`, the Potency result is “inactive”.

In the case of `COCCCNC(=O)CN1C(=O)CSc2ccc(S(=O)(=O)N3CCOCC3)cc21`, the Potency entry is “inactive”.

Regarding `Cc1ccc(CCNC(=O)c2ccc3c(c2)nc2n3CCC(C)C2)cc1` (stereo not given), the Potency result was “inactive”.

As to `CN(C(=O)COC(=O)c1nc(Cl)ccc1Cl)C1CCS(=O)(=O)C1` (stereo not given), the Potency result is “inactive”.

In the case of `COc1ccccc1-n1cnc2cc(NS(=O)(=O)c3ccccc3)ccc21`, the Potency entry was “inactive”.

On to `COc1ccc(C2(Nc3cccc(F)c3)C(=O)c3ccccc3C2=O)cc1`, for which the Potency entry was “inactive”.

Consider `CCCOc1ccc(C2c3c(-c4ccccc4O)n[nH]c3C(=O)N2Cc2cccnc2)cc1` (stereo not given), for which the Potency was 23.1 µM (active).

`COc1ccc(N)c(C)c1`: the Potency result is “inactive”.

Turning to `O=C(CCn1ccc([N+](=O)[O-])n1)Nc1nccs1`, the Potency entry was “inactive”.

Turning to `O=C(COC(=O)CNS(=O)(=O)c1ccc(F)c(F)c1F)NC1CCCC1`, the Potency entry is “inactive”.

On to `C/C(Cc1ccccc1)=N\NC(=O)CNC(=O)c1ccccc1Cl`, for which the Potency entry is “inactive”.

On to `CCc1nnc(NS(=O)(=O)c2ccc(NS(=O)(=O)c3ccccc3)cc2)s1`, for which the Potency result is “inactive”.

For `COC(=O)c1ccc(COC(=O)c2cnc(Cl)c(Cl)c2)cc1`, the Potency entry is “inactive”.

With `Cc1nnsc1C(=O)NCc1c(F)cccc1Cl`, the Potency entry was “inactive”.

Turning to `COc1cccc(CNC(=O)c2ccc3c(c2)sc2nc(-c4cccc(OC)c4)cn23)c1`, the Potency is 6.51 µM (active).

Take `Cc1ccccc1NC(=O)NNC(=O)OC(C)(C)C`: the Potency result is “inactive”.

Consider `CCOC(=O)c1ccc(COC(=O)CCc2nc(-c3ccccc3)c(-c3ccccc3)o2)cc1`, for which the Potency result was “inactive”.

Consider `COc1ccc(S(=O)(=O)N2CCC(C(=O)N3CCCC3)CC2)cc1C`, for which the Potency entry is “inactive”.

`C=Cc1ccc(Cn2c(C(=O)OC)cc3sc(C)cc32)cc1`: the Potency result is “inactive”.

Take `Cc1ccc(SCC(=O)Nc2nncs2)cc1`: the Potency result was “inactive”.

`Cc1ccc(CCNC(=O)Cn2c(-c3cccs3)cc3cc(F)ccc32)cc1`: the Potency was 18.4 µM (active).

For `O=C(O)c1cc(S(=O)(=O)Nc2ccc3cn[nH]c3c2)ccc1Br`, the Potency entry was “inactive”.

For the compound `CNN/C(N=Cc1ccc([N+](=O)[O-])s1)=N\S(=O)(=O)c1cc(C)c(Cl)cc1SCc1ccccc1`, the Potency was 1.16 µM (active).

For `CCNC(=S)Nc1ccc(OC(F)(F)F)cc1`, the Potency entry is “inactive”.

`O=C1C(Cc2ccc(O)cc2)NC(=S)N1Cc1ccccc1` (stereo not given): the Potency entry was “inactive”.

Consider `CNC(=S)N/N=C/c1cn(Cc2ccc(C)cc2)c2ccccc12`, for which the Potency is 18.4 µM (active).

`Cc1ccc2nc(N3CCN(C(=O)c4ccco4)CC3)sc2c1`: the Potency entry is “inactive”.

In the case of `COc1ccc(C2C3=C(OC(C)=O)c4ccccc4C3=Nc3c2c(=O)n(C)c(=O)n3C)cc1` (stereo not given), the Potency result is “inactive”.

In the case of `O=C(Nc1ccc2nc(SCC(=O)N3CCCc4ccccc43)sc2c1)c1ccc(F)cc1`, the Potency is 5.8 µM (active).

Regarding `O=C(Nc1ccc(F)cc1)c1cccnc1N1CCOCC1`, the Potency result was “inactive”.

On to `Cc1nn(CC(=O)N2CCCCC2)c(=O)c2nn(-c3ccccc3)c(C)c12`, for which the Potency entry was “inactive”.

For `CC(=O)N1c2ccc(S(=O)(=O)N3CCCC(C(=O)Nc4cccc(F)c4)C3)cc2CC1C` (stereo not given), the Potency was 11.6 µM (active).

Regarding `C=CCc1cc(S(=O)(=O)c2ccc(O)c(CC=C)c2)ccc1O`, the Potency result is “inactive”.

For the compound `CC(=O)Nc1ccc(CN2CCC(Oc3ccc(C(=O)N4CCCC4)cc3)CC2)cc1`, the Potency entry is “inactive”.

Regarding `CCOc1cc(/C=N/NC(=O)c2ccncc2)cc(Br)c1O`, the Potency entry is “inactive”.

Regarding `CN(C)/C=C(\C#N)C(=O)c1cccnc1Oc1ccc(F)cc1F`, the Potency result is “inactive”.

Regarding `COc1ccc(S(=O)(=O)NC(=O)C2(C)CCN2C(=O)c2ccccc2CCc2ccccc2)cc1` (stereo not given), the Potency entry is “inactive”.

As for `O=C(Nc1ccc(Cl)cc1)c1cnn2c1NC(=C1CC1)C=C2C(F)F`, the Potency entry is “inactive”.

Take `CCC1CN(CCNC(=O)c2ccsc2)Cc2cc(OC)ccc2O1` (stereo not given): the activity change, negative = growth inhibition was 9.24% [at 9.04 µM] (inactive).

As to `O=C(NCc1ccccc1)C1CNCC(C(=O)NCc2ccccc2)C1` (stereo not given), the Potency result is “inactive”.

As to `CC(=O)Nc1ccc(NC(=O)COc2ncnc3ccccc23)cc1`, the Potency result was “inactive”.

Take `Cc1ccc(S(=O)(=O)NC2CCCCCC2)cc1`: the Potency result was “inactive”.

Turning to `CCc1cc2c(cc3c(=O)n(CC(=O)NCCc4ccc(OC)c(OC)c4)ncn32)s1`, the Potency result was “inactive”.

Turning to `COC(=O)Cc1c(-c2[nH]c3ccccc3c2CC(=O)OC)[nH]c2ccccc12`, the Potency is 20.6 µM (active).

For `COc1cccc(CN(C)CC(=O)Nc2ccccc2C(=O)Nc2ccccc2)c1`, the Potency result was “inactive”.

As to `C/C(=N/NC(=O)CC(=O)N/N=C(\C)c1ccc([N+](=O)[O-])cc1)c1ccc([N+](=O)[O-])cc1`, the Potency entry was “inactive”.

With `COc1ccc(CNC(=O)CN2CCC(n3nnc4cc(F)ccc43)CC2)cc1`, the Potency entry is “inactive”.

`CC[C@@H]1CCCCc2ccccc2[C@@H](C(=O)C[C@H](O)CC(C)=O)OC1=O`: the Potency result is “inactive”.

As for `O=C(Nc1ccc(NC(=O)c2ccc3c(c2)OCO3)cc1)c1cccc(Cl)c1`, the Potency entry is “inactive”.

For `CCOc1ccccc1NC(=O)C1CCCN(S(=O)(=O)c2cn(C)cn2)C1` (stereo not given), the Potency entry is “inactive”.

As for `Cc1ccc2nc(COc3ccccc3NC(=O)Nc3ccc(F)c(Cl)c3)cc(=O)n2c1`, the Potency was 11.6 µM (active).

In the case of `CCOC(=O)N1CCN(CCC(=O)Nc2ccccc2)CC1`, the Potency result is “inactive”.

On to `O=C(Nc1nc(-c2ccc3c(c2)OCO3)cs1)c1ccncc1`, for which the Potency was 14.6 µM (active).

`CCOC(=O)C1C(c2ccc(O)cc2)NC(=O)NC1(O)C(F)(F)F` (stereo not given): the Potency result is “inactive”.

As for `O=C(COc1ccccc1F)NC1CC1`, the Potency result was “inactive”.

As for `O=C(CC1C(=O)NCCN1Cc1ccc(-c2ccccc2)cc1)NCc1ccncc1` (stereo not given), the Potency entry was “inactive”.

Turning to `O=S(=O)(NCCCN1CCOCC1)c1ccc(F)c(Cl)c1`, the Potency result is “inactive”.
